Assay results: PubChem BioAssay (Tox21)
Where “and” joins values, the source holds several entries; their conditions need not be identical. Identical values can stand only once. Results filed as inconclusive are left out. A call without a number means that no potency is given here. Calls of active or inactive are those of the source. Calls follow the shape of the dose curve; as a rule, active = well fitted cell-killing curve with a large enough effect in the repeat runs; inconclusive = weak or mixed curves; inactive = flat fitted curve, though single readings scatter.

Assay: qHTS assay to identify small molecule antagonists of the estrogen related receptor (ERR) signaling pathway from Tox21 library - cell viability counter screen (AID 1224834); also: nearly all actives have a fitted effect of over 30% in size
Settings: ERR reporter cells viability, CellTiter-Fluor, 17.5 h; series mostly up to 92.4 µM
From the text: National Center for Advancing Translational Sciences [NCATS]
NIH Chemical Genomics Center [NCGC]
U.S. Environmental Protection Agency [EPA]
National Institutes of Environmental Health Sciences [NIEHS]
National Toxicology Program [NTP]
U.S. Food and Drug Administration [FDA]
Estrogen related receptors (ERRs), the first orphan nuclear receptors discovered, play an important role in the control of cellular energy metabolism. ERRs are required for high-energy production in response to the environmental challenges. ERR-alpha was also identified as an adverse marker for breast cancer progression; ERR-alpha-positive tumors have a poor prognosis. To screen and to identify environmental compounds that perturb the ERR signaling pathways could provide valuable information for potential therapeutic or preventive measures in the treatment of metabolic disease. To differentiate true ERR antagonists or agonist from cytotoxic substances, the assay is multiplexed with cell viability assay.
Tox21 Assay Protocol Summary:
The ERR cells were dispensed at 2,000 cells/5 ul/well in 1536-well white plates using a Multidrop dispenser. After the assay plates were incubated at a 37 C/5% CO2 incubator for 6 hours, 23 nL of compounds dissolved in DMSO, positive and negative controls or DMSO only was transferred to the assay plate by a pin tool. The plates were incubated at 37 C for 17.5 hours. 1 ul/well of CellTiter-Fluor reagent was added into the assay plates using a Flying Reagent Dispenser. After 30-minute incubation at 37 C/5% CO2, the fluorescence intensity in the plates was measured using a ViewLux plate reader.
Potency is read from the fitted curve at half-maximal effect.

Structure (SMILES) | Potency | viability change, negative = cytotoxic
Cc1ccc(C(=O)Cl)cc1 | inactive | –
CCCN(CCC)CCc1c[nH]c2ccccc12 | inactive | –
CC(C)CBr | inactive | –
CC[C@H](C)[C@H]1O[C@]2(C=C[C@@H]1C)C[C@@H]1C[C@@H](C/C=C(\C)[C@@H](O[C@H]3C[C@H](OC)[C@@H](O[C@H]4C[C@H](OC)[C@@H](O)[C@H](C)O4)[C@H](C)O3)[C@@H](C)/C=C/C=C3\CO[C@@H]4[C@H](O)C(C)=C[C@@H](C(=O)O1)[C@]34O)O2 | 16.1 µM (active) | –
CCCCCCCCCCCCCCCCCCn1cc[n+](C)c1 | 27.1 µM (active) | –
CC1(C)[C@H](C(=O)O[C@H](C#N)c2cccc(Oc3ccccc3)c2)[C@@H]1/C=C(\Cl)C(F)(F)F | inactive | –
C[As+](C)(C)CC(=O)[O-] | inactive | –
Cc1ccc(OP(=O)(Oc2ccccc2)Oc2ccccc2)cc1 | inactive | –
CC(c1ccc(O)cc1)c1ccc(O)cc1 | inactive | –
O=C(CCl)C(Cl)Cl | 27.6 µM (active) | –
CCCCCCCCCCCCBr | inactive | –
CN(C)S(=O)(=O)N(SC(F)(Cl)Cl)c1ccccc1 | 30.6 µM (active) | –
CCC(C)c1cc([N+](=O)[O-])cc([N+](=O)[O-])c1OC(=O)C=C(C)C (stereo not given) | 27.3 µM (active) | –
Clc1ccc(COC(Cn2ccnc2)c2ccc(Cl)cc2Cl)cc1 (stereo not given) | 45.3 µM (active) and 48.4 µM (active) and 26.6 µM (active) | –
Cc1c(Cl)c(=O)oc2cc(OP(=O)(OCCCl)OCCCl)ccc12 | inactive | –
N#C/C=C/c1ccccc1 | inactive | –
CC(=O)C(Cl)(Cl)Cl | 20.9 µM (active) | –
ClCc1ccccc1CCl | inactive | –
CC(=O)[O-].CC(=O)[O-].[Hg+2] | 3.86 µM (active) | –
CC(Cl)CN(C)C (stereo not given) | inactive | –

Structure (SMILES) | Potency | viability change, negative = cytotoxic
CC(=O)Nc1ccc2c(c1)Cc1ccccc1-2 | inactive | –
C1CCC2CCCCC2C1 (stereo not given) | inactive | –
COc1ccc(OC)c(C=O)c1 | inactive | –
ClC1=C(Cl)C2(Cl)C3C(Cl)C(Cl)CC3C1(Cl)C2(Cl)Cl (stereo not given) | 68.4 µM (active) | –
CNC(C)Cc1ccc2c(c1)OCO2 (stereo not given) | inactive | –
O=C1C=CC(=O)c2ccccc21 | 61.1 µM (active) | –
Oc1ccc(I)cc1 | inactive | –
O=C(O)c1cc[c]([Hg][Cl])cc1 | 13.7 µM (active) | –
CCCCCCCCCCCCCCCC[N+](C)(C)C | 23.5 µM (active) and 61.1 µM (active) and 18.8 µM (active) | –
CC(C)CCCCCOC(=O)c1ccccc1C(=O)OCCCCCC(C)C | inactive | –
Clc1ccc(CO/N=C(\Cn2ccnc2)c2ccc(Cl)cc2Cl)c(Cl)c1 | 26.6 µM (active) | –
O=c1[nH]c2ccccc2n1C1CCN(CCCC(c2ccc(F)cc2)c2ccc(F)cc2)CC1 | 30.6 µM (active) and 26.6 µM (active) | –
CN(C)C1CSSSC1 | inactive | –
Fc1cccc(Cl)c1CCl | inactive | –
Cn1[nH]nnc1=S | inactive | –
CC(C)[C@H](C(=O)OC(C#N)c1cccc(Oc2ccccc2)c1)c1ccc(OC(F)F)cc1 (stereo not given in full) | inactive | –
NNC(=O)c1ccccc1 | inactive | –
Brc1c(Br)c(Br)c(Oc2c(Br)c(Br)c(Br)c(Br)c2Br)c(Br)c1Br | – | 0.115% [at 19 µM] (inactive)
Cc1cc(C(C)(C)c2cc(C)c(O)c(C)c2)cc(C)c1O | 41.8 µM (active) | –
CCOC(=O)OC1=C(c2cc(C)ccc2C)C(=O)NC12CCC(OC)CC2 (stereo not given) | inactive | –
